Measurements reported in PubChem BioAssay (NCATS).
“And” between values parts separate entries of the source, which are not always exact repeats. Identical values can stand only once. Results filed as inconclusive are left out. Entries that show only a call come without a potency. The source made the active and inactive calls. The call rests on the fitted dose curve; in most records, active means well fitted cell-killing curve with a large enough effect; inconclusive means small, poorly fitted or top-dose-only effect; inactive means flat fitted curve, though single readings scatter.

Legend:
[1] = Cell Viability - LYMP2-025 (AID 976); settings: LYMP2-025 lymphoblastoid cell viability; series mostly up to 92.2 µM
Method in brief: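 In qHTS format, LYMP2-025 lymphoblastoid cells in complete culture medium received compound for 24 hr; ATP-based CellTiter-Glo signal gave viability, with AC50 derived by Hill equation.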

[2] = Cell Viability - LYMP2-002 (AID 977); settings: LYMP2-002 lymphoblastoid cell viability, qHTS; series mostly up to 92.2 µM
Method in brief: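 Luminescent ATP readout (CellTiter-Glo, 30 min room temperature) after 24 h compound exposure at 37 C of a human lymphoblastoid line, 2500 cells/well. AC50 values derived by standard Hill fitting of qHTS concentration-response data.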

[3] = Cell Viability - LYMP2-006 (AID 978); settings: LYMP2-006 lymphoblastoid cell viability, qHTS; series mostly up to 92.2 µM;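 further: cells exposed to compound for 24 hours; nearly all actives have a fitted effect of over 60% in size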
Method in brief: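 Human lymphoblastoid cells (LYMP2-006), 2500/well in complete medium, were treated with compound for 24 hr at 37 C. Cellular ATP was read by CellTiter-Glo luminescence after 30 min, and AC50 values came from Hill-equation fits of concentration-response data.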

[4] = Cell Viability - LYMP2-008 (AID 980); settings: LYMP2-008 lymphoblastoid cell viability, qHTS; series mostly up to 92.2 µM; further: nearly all actives have a fitted effect of over 60% in size
Method in brief: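 Acute cytotoxicity is scored as concentration-dependent loss of cellular ATP in a human lymphoblastoid line after 24 hr treatment at 37 C. ATP is quantified by luciferase luminescence.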

[5] = Cell Viability - LYMP2-010 (AID 981); settings: LYMP2-010 lymphoblastoid cell viability, qHTS; series mostly up to 92.2 µM;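 further: cells exposed to compound for 24 hours at 37 °C; nearly all actives have a fitted effect of over 55% in size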
Method in brief: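 Acute toxicity is scored as a concentration-dependent loss of cellular ATP in human lymphoblastoid cells after 24 hr compound exposure in complete medium. Tetraoctylammonium bromide is the positive control.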

[6] = Cell Viability - LYMP2-012 (AID 982); settings: LYMP2-012 lymphoblastoid cell viability qHTS; series mostly up to 92.2 µM;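 further: cellular ATP by luciferase luminescence where a drop means cytotoxicity; cells exposed to compound for one day before reading; nearly all actives have a fitted effect of over 55% in size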
[7] = Cell Viability - LYMP2-014 (AID 983); settings: LYMP2-014 lymphoblastoid cells, viability qHTS; series mostly up to 92.2 µM; further: nearly all actives have a fitted effect of over 50% in size
Method in brief: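 Decrease in intracellular ATP after 24 hr treatment at 37 C, measured by luciferase luminescence, indicated cytotoxicity. Concentration-response data were fitted with the standard Hill equation to give AC50.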

[8] = Cell Viability - LYMP2-018 (AID 985); settings: LYMP2-018 lymphoblastoid cells, viability (qHTS); series mostly up to 92.2 µM;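 further: compound exposure lasted 24 hr at 37 °C; nearly all actives have a fitted effect of over 50% in size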
Method in brief: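 Acute cytotoxicity is scored as a concentration-dependent drop in intracellular ATP after 24 hr exposure of the lymphoblastoid line in complete culture medium, measured by luciferase luminescence. Potency is expressed as AC50 from Hill modelling.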

[9] = Cell Viability - LYMP2-020 (AID 986); settings: series mostly up to 92.2 µM; further: nearly all actives have a fitted effect of over 55% in size
Method in brief: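 Acute cytotoxicity in a human lymphoblastoid line is scored as a concentration-dependent fall in cellular ATP after 24 hr at 37 C in complete medium. The positive control is tetraoctylammonium bromide, and potency is given as Hill-fit AC50.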

[10] = Cell Viability - LYMP2-022 (AID 987); settings: LYMP2-022 lymphoblastoid cell viability; series mostly up to 92.2 µM; further: nearly all actives have a fitted effect of over 55% in size
Method in brief: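 Acute toxicity in a human lymphoblastoid line is scored as decreased intracellular ATP after 24 hr compound treatment at 37 C. ATP is measured by CellTiter-Glo luminescence; curves are fitted with the Hill equation to give AC50.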
Potency means the concentration at half of the fitted maximal effect.

SMILES	Potency [1]	Potency [2]	Potency [3]	Potency [4]	Potency [5]	Potency [6]	Potency [7]	Potency [8]	Potency [9]	Potency [10]
O=[N+]([O-])c1ccccc1	inactive	inactive	inactive	inactive	inactive	inactive	inactive	inactive	inactive	inactive
O=C1C2CC=CCC2C(=O)N1SC(Cl)(Cl)Cl (centres undefined)	–	6.31 µM (active) and 10 µM (active)	7.94 µM (active) and 10 µM (active)	12.6 µM (active) and 10 µM (active)	2.51 µM (active) and 3.16 µM (active)	2.51 µM (active) and 5.01 µM (active)	5.01 µM (active) and 6.31 µM (active)	3.98 µM (active) and 7.94 µM (active)	3.16 µM (active) and 5.01 µM (active)	2 µM (active) and 3.98 µM (active)
COc1ccc2c(c1OC)C(=O)OC2C1c2cc3c(cc2CCN1C)OCO3 (centres undefined)	inactive	inactive	inactive	inactive	inactive	inactive	inactive	inactive	inactive	inactive
C[C@]12CCC(=O)C[C@@H]1CC[C@@H]1[C@@H]2CC[C@]2(C)[C@@H](O)CC[C@@H]12	inactive	inactive	inactive	inactive	inactive	inactive	inactive	inactive	inactive	inactive
O=Cc1ccco1	inactive	inactive	inactive	inactive	inactive	inactive	inactive	inactive	inactive	inactive
CCOC(=O)c1ccccc1C(=O)OCC	inactive	inactive	inactive	inactive	inactive	inactive	inactive	inactive	inactive	inactive
CC(C)(C)c1cc(O)ccc1O	inactive	inactive	–	inactive	50.1 µM (active)	50.1 µM (active)	–	50.1 µM (active)	50.1 µM (active)	50.1 µM (active) and 39.8 µM (active)
Clc1ccccc1Cl	inactive	inactive	inactive	inactive	inactive	inactive	inactive	inactive	inactive	inactive
[O]=[Cd]	inactive	inactive	inactive	inactive	inactive	inactive	inactive	inactive	inactive	inactive
O=C1CCO1	inactive	inactive	inactive	inactive	inactive	inactive	inactive	inactive	inactive	inactive
C=CCN=C=S	inactive	inactive	inactive	inactive	inactive	inactive	inactive	inactive	inactive	inactive
ClC=C(Cl)Cl	inactive	inactive	inactive	inactive	inactive	inactive	inactive	inactive	inactive	inactive
CC(C)CCON=O	inactive	inactive	inactive	inactive	inactive	inactive	inactive	inactive	inactive	inactive
[O]=[Cr](=[O])([OH])[O][Cr](=[O])(=[O])[OH]	15.8 µM (active) and 12.6 µM (active)	12.6 µM (active) and 15.8 µM (active) and 10 µM (active)	12.6 µM (active) and 15.8 µM (active) and 10 µM (active)	12.6 µM (active) and 10 µM (active)	10 µM (active) and 7.94 µM (active)	12.6 µM (active) and 15.8 µM (active) and 7.94 µM (active)	12.6 µM (active) and 15.8 µM (active) and 10 µM (active)	7.94 µM (active) and 12.6 µM (active)	15.8 µM (active) and 10 µM (active)	10 µM (active) and 12.6 µM (active) and 7.94 µM (active)
C[C@H]1CCC[C@H](O)CCCCCc2cc(O)cc(O)c2C(=O)O1	inactive	inactive	inactive	inactive	inactive	inactive	inactive	inactive	inactive	inactive
[Cl-].[Cl-].[Hg+2]	15.8 µM (active)	20 µM (active)	15.8 µM (active)	–	0.316 µM (active)	–	12.6 µM (active)	5.01 µM (active)	3.16 µM (active)	–

SMILES	Potency [1]	Potency [2]	Potency [3]	Potency [4]	Potency [5]	Potency [6]	Potency [7]	Potency [8]	Potency [9]	Potency [10]
O=C/C=C/c1ccccc1	inactive	inactive	inactive	inactive	inactive	inactive	inactive	inactive	inactive	inactive
S=C=S	inactive	inactive	inactive	inactive	inactive	inactive	inactive	inactive	inactive	inactive
O=C(O)C(Cl)(Cl)Cl	inactive	inactive	inactive	inactive	inactive	inactive	inactive	inactive	inactive	inactive
CC(C)Nc1ccc(Nc2ccccc2)cc1	50.1 µM (active)	25.1 µM (active)	25.1 µM (active)	39.8 µM (active)	25.1 µM (active)	25.1 µM (active)	39.8 µM (active)	20 µM (active)	25.1 µM (active)	15.8 µM (active)
NNC(N)=O	inactive	inactive	inactive	inactive	inactive	inactive	inactive	inactive	inactive	inactive
O=C1C=CC(=O)C=C1	inactive	inactive	–	–	39.8 µM (active)	39.8 µM (active)	inactive	–	–	39.8 µM (active)
C[C@H]1CC[C@@H]2[C@@H](C)[C@H]3[C@H](C[C@H]4[C@@H]5CC=C6CC(O[C@@H]7O[C@H](CO)[C@H](O)[C@H](O[C@@H]8O[C@H](CO)[C@@H](O)[C@H](O)[C@H]8O)[C@H]7O[C@H]7O[C@@H](C)[C@H](O)[C@@H](O)[C@H]7O)CC[C@]6(C)[C@H]5CC[C@]34C)N2C1 (some centres undefined)	39.8 µM (active)	50.1 µM (active)	–	50.1 µM (active)	39.8 µM (active)	31.6 µM (active)	50.1 µM (active)	–	–	–
CCCCCl	inactive	inactive	inactive	inactive	inactive	inactive	inactive	inactive	inactive	inactive
Oc1cc(Cl)c(Cl)cc1Cl	inactive	inactive	inactive	inactive	inactive	inactive	inactive	inactive	inactive	inactive
O=CC=O	inactive	inactive	inactive	inactive	inactive	inactive	inactive	inactive	inactive	inactive
O=[N+]([O-])c1ccc(F)c([N+](=O)[O-])c1	inactive	inactive	inactive	–	–	inactive	inactive	–	inactive	–
COC1=CC(=O)O[C@@H](/C=C/c2ccccc2)C1	inactive	inactive	inactive	inactive	inactive	inactive	inactive	inactive	inactive	inactive
ClCC1CO1 (centres undefined)	inactive	inactive	inactive	inactive	inactive	inactive	–	–	inactive	–
ClC(Cl)(Cl)Cl	inactive	inactive	inactive	inactive	inactive	inactive	inactive	inactive	inactive	inactive
CCCCCCCCOC(=O)c1ccccc1C(=O)OCCCCCCCC	inactive	inactive	inactive	inactive	inactive	inactive	inactive	inactive	inactive	inactive
